40 compounds from PubChem BioAssay (Tox21) can be followed below.

Records with an inconclusive call do not appear. A call without a number means that no potency is given here. Calls of active or inactive are those of the source. The call rests on the fitted dose curve; in most records, active means well fitted cell-killing curve with a large enough effect in the repeat runs; inconclusive means weak or mixed curves, or effect the other way; inactive means flat fitted curve, though single readings scatter.
Potency means the concentration at half of the fitted maximal effect.

The nature of the test: Nuclear factor erythroid 2-related factor 2/antioxidant responsive element (Nrf2/ARE) small molecule agonists: qHTS cell viability counter screen in human keratinocytes (AID 1919968). Further: nearly all actives have a fitted effect of over 55% in size. The note with it: KeratinoSens HaCaT ARE cells viability, CellTiter-Fluor, 24 h; series mostly up to 92.4 µM. An excerpt: U.S. Tox21 Program National Center for Advancing Translational Sciences [NCATS] Division of Preclinical Innovation [DPI] U.S. Environmental Protection Agency [EPA] National Institutes of Environmental Health Sciences [NIEHS] National Toxicology Program [NTP] U.S. Food and Drug Administration [FDA] Tox21 Assay Overview: Oxidative stress has been implicated in the pathogenesis of a variety of diseases ranging from cancer to neurodegeneration. The antioxidant response element (ARE) signaling pathway plays an important role in the amelioration of oxidative stress. The KeratinoSens (Givaudan, Switzerland) is an in vitro test method which quantifies luciferase induction as a measure of activation of Keap1-Nrf2-antioxidationt/electrophile response element (ARE) dependant pathway in HaCaT human keratinocytes stably transfected with a selectable plasmid. The KeratinoSens assay is a cell-based assay with a reporter cell line to detect potential skin sensitizers by their ability to induce the Nrf2/ARE-response. The activation of the report gene under culture conditions can be detected by ONE-Glo Luciferase Assay System (Promega, Madison, WI). This cell line has been used to screen the Tox21 10K compound library to identify agonists that induce oxidative stress. The cytotoxicity of the Tox21 compound library against the KS-ARE cell line was tested in parallel by measuring the cell viability using CellTiter- Fluor assay system (Promega, Madison, WI) in the same wells.
Tox21 Assay Protocol Summary: HaCaT derived cell line KeratinoSens were dispensed at 1,500 cells/5uL/well in 1536-well white wall/solid bottom plates using a Multidrop Combi (ThermoFisher Scientific, Waltham, MA) dispenser. After the assay plates were incubated at 37 C/5% CO2 for 5 h, 23 nL of compounds dissolved in DMSO, positive controls or DMSO only was transferred to the assay plate by a pintool workstation (Kalypsys, San Diego, CA). The plates were incubated at 37 C/5% CO2 for 23 h, followed by addition of 1uL/well of CellTiter-Fluor reagent into the assay plates using a Flying Reagent Dispenser (Aurora Discovery, San Diego, CA) for cell viability readout that measures cytotoxicity. After 1 h incubation at 37 C/5% CO2 the fluorescence intensity was measured using a ViewLux (PerkinElmer, Shelton, CT) plate reader.
(In general: In qHTS, concentration-response curves come from the screen itself.)
Consider `CCCCCCCCCCCCCCCC/C=C/C1CC(=O)OC1=O` (stereo not given), for which the Potency entry was “inactive”.
For `CC(C)=CCC[C@H](C)CCO`, the Potency entry is “inactive”.
Consider `CCC(C)COC(=O)CC(C)C` (stereo not given), for which the Potency result was “inactive”.
With `COc1ccccc1OCC(O)COC(N)=O` (stereo not given), the Potency result was “inactive”.
Turning to `CN=C(N)NC(=O)Nc1c(C)cccc1C`, the Potency entry was “inactive”.
For the compound `O=C1CCC(C2CCCCC2)CC1`, the Potency result was “inactive”.
Same read-out and setting: then `C=CCOc1c(Br)cc(C(C)(C)c2cc(Br)c(OCC=C)c(Br)c2)cc1Br`, with “inactive”.
Still for that read-out and setting: as for `CCCCCC[C@@H](O)C/C=C\CCCCCCCC(=O)OCC(O)CO` (stereo not given in full), the entry is “inactive”; as for `CCCC(=O)OC(=O)CCC`, “inactive”.
`CN1CCN(C2Cc3ccccc3Sc3ccc(Cl)cc32)CC1` (stereo not given): the Potency is 29.8 µM (active).
`CCCCCCCCCCCCCCCCCC(=O)OCCCCCCCCCCCCCC(C)C`: the Potency result was “inactive”.
As to `COc1ccc(Nc2ccc(OC)cc2)cc1`, the Potency entry was “inactive”.
On the same count and under the same terms, as for `CCC=CC#N`, the entry is “inactive”.
On the same count and under the same terms, then `COc1ccccc1OCC(O)CN1CCN(CC(=O)Nc2c(C)cccc2C)CC1` (stereo not given), with “inactive”; and `CCc1cc(Cc2cc(CC)cc(C(C)(C)C)c2O)c(O)c(C(C)(C)C)c1`, with 13.7 µM (active).
Same read-out and setting: then `COC(=O)c1ccccc1Cl`, with “inactive”.
`C[C@H]1NCc2cc(-c3ccc4c(=O)c(C(=O)O)cn(C5CC5)c4c3OC(F)F)ccc21`: the activity change, negative = cytotoxicity is 4.74% [at 19 µM] (inactive).
On the same count and under the same terms, then `N[C@@H](COP(=O)(O)O)C(=O)O`, with 7.74% [at 19 µM] (inactive).
Take `Oc1c(I)cc(I)c2cccnc12`: the Potency entry is “inactive”.
Still for that read-out and setting: as for `CCOC(=O)c1ccccc1`, the entry is “inactive”.
As for `COc1ccc(-n2nc(C(F)F)cc2-c2ccc(S(C)=O)cc2)cc1` (stereo not given), the Potency result is “inactive”.
The same measure, in the same setting: as for `NNc1nnc(NN)c2ccccc12`, the entry is “inactive”; as for `CCC(=O)Nc1ccc(O)cc1`, “inactive”; as for `CC12CCC(CC1=O)C2(C)C` (stereo not given), “inactive”.
Take `C/C=C(\C)C(=O)OCC/C=C\CC`: the Potency entry was “inactive”.
For `COc1cc2c(cc1N)oc1ccccc12`, the Potency entry is “inactive”.
Still for that read-out and setting: as for `CC1OC(=O)C(C)OC1=O` (stereo not given), the entry is “inactive”.
Regarding `C[N+](C)(C)CC(O)CC(=O)[O-]` (stereo not given), the Potency result was “inactive”.
`Cc1ccc(C(=O)c2ccc(CC(=O)O)n2C)cc1`: the Potency entry was “inactive”.
Regarding `CCCCCCCCCCCC(C)=O`, the Potency entry was “inactive”.
For the compound `CC(C)NCCCC1(C(N)=O)c2ccccc2-c2ccccc21`, the Potency entry was “inactive”.
The same measure, in the same setting: then `O=C(NCC1CN(c2ccc(N3CCOCC3=O)cc2)C(=O)O1)c1ccc(Cl)s1` (stereo not given), with “inactive”; and `O=C(NCCc1c[nH]c2ccccc12)c1cccnc1`, with “inactive”.
The same measure, in the same setting: as for `c1ccc(CNCCNCc2ccccc2)cc1`, the entry is “inactive”; as for `C=CCn1c(=O)n(CC=C)c(=O)n(CC=C)c1=O`, “inactive”.
`O=C1c2ccccc2C(=O)C1c1ccc2ccccc2n1`: the Potency entry is “inactive”.
For the compound `CC(C)OCC1CO1` (stereo not given), the Potency result is “inactive”.
Same read-out and setting: then `CC(C=O)Cc1ccc(C(C)C)cc1` (stereo not given), with “inactive”; and `CC1(C)S[C@@H]2[C@H](N=CN3CCCCCC3)C(=O)N2[C@H]1C(=O)O`, with “inactive”; and `C[C@H](N)[C@H](O)c1cccc(O)c1`, with “inactive”.
